A short description of assay [1]: NCI Yeast Anticancer Drug Screen. Data for the rad50 strain (AID 155).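 Further: 0% = growth of vehicle-only cultures of the same strain.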 Conditions: S. cerevisiae rad50 strain growth inhibition, active compounds read high. The method in brief: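 Relative growth inhibition (compound vs vehicle) was measured in yeast with a defined repair-gene alteration.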
The nature of assay [2]: NCI Yeast Anticancer Drug Screen. Data for the mec2-1 strain (AID 157). Conditions: S. cerevisiae mec2-1 strain, active compounds read high. An outline of the steps:
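Each compound was tested on mec2-1 yeast, a strain altered in DNA damage repair or cell cycle control. Growth inhibition is reported relative to vehicle.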

The nature of assay [3]: NCI Yeast Anticancer Drug Screen. Data for the sgs1 mgt1 strain (AID 161).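 Further: 0% = growth of cultures given vehicle only.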 Conditions: S. cerevisiae sgs1 mgt1 strain, active compounds read high. The method in brief:
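Test agents were incubated with a DNA-repair-mutant yeast strain. Growth was then read and compared against vehicle-treated controls.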

Assay [4] in a line: NCI Yeast Anticancer Drug Screen. Data for the cln2 rad14 strain (AID 165).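 Further: 0% = growth equal to vehicle treated cultures.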 The settings on record: S. cerevisiae cln2 rad14 strain, active compounds read high. An outline of the steps: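 Test compounds were added to cln2 rad14 yeast cultures; inhibition of growth was then determined by comparison with vehicle treatment.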
Assay [5] can be described thus: NCI Yeast Anticancer Drug Screen. Data for the bub3 strain (AID 167). The settings on record: S. cerevisiae bub3 mutant strain, active compounds read high. The method in brief: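 Screening used yeast with an engineered genetic alteration affecting cell cycle control. Compound-exposed cultures were compared with vehicle cultures, and reduced growth was taken as inhibition.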

Assay [6] is described as follows: NCI Yeast Anticancer Drug Screen. Data for the mlh1 rad18 strain (AID 175). The settings on record: S. cerevisiae mlh1 rad18 strain growth inhibition, active compounds read high. The method in brief: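 Inhibition values reflect reduced growth of mutant yeast versus vehicle-treated controls following compound exposure; the mutations affect DNA damage repair.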
Setting [7] is: at 5.0 µM (retest, dose inferred, filed as 0.5).
Setting [8] is: at 50.0 µM (retest, dose inferred, filed as 5.0).

The structures appear in SMILES notation. The panel holds about 79,000 compounds, 15% with a hit somewhere; the sample as a whole holds those more often. Values without a mark were called inactive. The source made the active and inactive calls. No stated cut-off is given here; in the data, active means growth inhibition above about 70%; inactive means the rest.

As to `CN(C)C(C)(C)CCNc1c2ccccc2nc2cccc([N+](=O)[O-])c12`, the growth inhibition is 96% (active) in assay [1] (setting [7]); 97% (active) in assay [1] (setting [8]); 96% (active) in assay [1] (at 50.0 µM); 98% (active) in assay [2] (setting [7]); 100% (active) in assay [2] (setting [8]); 94.6% (active) in assay [2] (at 50.0 µM). For the same molecule, the growth inhibition in assay [3] (setting [7]) is 98% (active); in assay [3] (setting [8]) it was 99% (active); in assay [3] (at 50.0 µM), 96.7% (active); in assay [4] (setting [7]), 98% (active); in assay [4] (setting [8]) it was 99% (active); in assay [4] (at 50.0 µM), 94.5% (active). Also, the growth inhibition in assay [5] (setting [7]) is 96% (active); in assay [5] (setting [8]) it was 99% (active); in assay [5] (at 50.0 µM), 97.2% (active); in assay [6] (setting [7]) it was 98% (active); in assay [6] (setting [8]), 100% (active); in assay [6] (at 50.0 µM) it was 98% (active).

As for `CCCCCCCn1ccnc1NCCCCCCCCCCNc1nccn1CCCCCCC`, the growth inhibition in assay [1] (setting [7]) was -3%; in assay [1] (setting [8]), 98% (active); in assay [1] (at 50.0 µM), 99.3% (active); in assay [2] (setting [7]), -5%; in assay [2] (setting [8]) it was 98% (active); in assay [2] (at 50.0 µM) it was 99.6% (active). Also, the growth inhibition is -6% in assay [3] (setting [7]); 99% (active) in assay [3] (setting [8]); 47.4% in assay [3] (at 50.0 µM); -4% in assay [4] (setting [7]); 98% (active) in assay [4] (setting [8]); 93.9% (active) in assay [4] (at 50.0 µM). Moreover, the growth inhibition was 1% in assay [5] (setting [7]); 98% (active) in assay [5] (setting [8]); 94.5% (active) in assay [5] (at 50.0 µM); -1% in assay [6] (setting [7]); 98% (active) in assay [6] (setting [8]); 98.9% (active) in assay [6] (at 50.0 µM).

Turning to `CCOC(=O)c1sc2[n+](c1C)C(=O)/C(=C/c1ccc([N+](=O)[O-])cc1)S2`, the growth inhibition in assay [1] (setting [7]) is 4%; in assay [1] (setting [8]) it was 71% (active); in assay [1] (at 50.0 µM) it was 95.5% (active); in assay [2] (setting [7]), 4%; in assay [2] (setting [8]), 74% (active); in assay [2] (at 50.0 µM), 96.9% (active). Besides, the growth inhibition in assay [3] (setting [7]) was 16%; in assay [3] (setting [8]), 86% (active); in assay [3] (at 50.0 µM), 97% (active); in assay [4] (setting [7]), -4%; in assay [4] (setting [8]) it was 79% (active); in assay [4] (at 50.0 µM), 90.5% (active). For the same molecule, the growth inhibition in assay [5] (setting [7]) is -23%; in assay [5] (setting [8]), 46%; in assay [5] (at 50.0 µM) it was 96.8% (active); in assay [6] (setting [7]), 23%; in assay [6] (setting [8]) it was 89% (active); in assay [6] (at 50.0 µM), 97% (active).

As for `CC/C(=C1\C=CC(=O)S1)C(CC)c1ccc(OC(C)=O)cc1` (stereo not given), the growth inhibition in assay [1] (setting [7]) is -14%; in assay [1] (setting [8]), 99% (active); in assay [1] (at 50.0 µM), 99.2% (active); in assay [2] (setting [7]), -11%; in assay [2] (setting [8]) it was 99% (active); in assay [2] (at 50.0 µM), 89.3% (active). Further, the growth inhibition was -7% in assay [3] (setting [7]); 98% (active) in assay [3] (setting [8]); 99.3% (active) in assay [3] (at 50.0 µM); 0% in assay [4] (setting [7]); 99% (active) in assay [4] (setting [8]); 70.2% (active) in assay [4] (at 50.0 µM). Also, the growth inhibition in assay [5] (setting [7]) was -25%; in assay [5] (setting [8]), 99% (active); in assay [5] (at 50.0 µM), 93.9% (active); in assay [6] (setting [7]), -4%; in assay [6] (setting [8]) it was 99% (active); in assay [6] (at 50.0 µM), 99.3% (active).

Consider `Cc1ccc(S(=O)(=O)Nc2ccccc2SSc2ccccc2NS(=O)(=O)c2ccc(C)cc2)cc1`, for which the growth inhibition in assay [1] (setting [7]) is 46%; in assay [1] (setting [8]) it was 69%; in assay [1] (at 50.0 µM), 57.5%; in assay [2] (setting [7]), 38%; in assay [2] (setting [8]), 81% (active); in assay [2] (at 50.0 µM) it was 63.8%. The growth inhibition in assay [3] (setting [7]) is 59%; in assay [3] (setting [8]), 76% (active); in assay [3] (at 50.0 µM) it was 60.6%; in assay [4] (setting [7]), 44%; in assay [4] (setting [8]), 82% (active); in assay [4] (at 50.0 µM) it was 68.9%. For the same molecule, the growth inhibition is 53% in assay [5] (setting [7]); 74% (active) in assay [5] (setting [8]); 60.4% in assay [5] (at 50.0 µM); 63% in assay [6] (setting [7]); 77% (active) in assay [6] (setting [8]); 60.5% in assay [6] (at 50.0 µM).

As for `CCc1nc2c(O)ccc(O)c2nc1C`, the growth inhibition in assay [1] (setting [7]) is -137%; in assay [1] (setting [8]) it was 33%; in assay [1] (at 50.0 µM), 72.3% (active); in assay [2] (setting [7]), -43%; in assay [2] (setting [8]) it was -11%; in assay [2] (at 50.0 µM), 62.9%. Further, the growth inhibition in assay [3] (setting [7]) was -50%; in assay [3] (setting [8]) it was 37%; in assay [3] (at 50.0 µM), 65%; in assay [4] (setting [7]), -55%; in assay [4] (setting [8]), -10%; in assay [4] (at 50.0 µM) it was 59.4%. Also, the growth inhibition is -63% in assay [5] (setting [7]); 17% in assay [5] (setting [8]); 84.2% (active) in assay [5] (at 50.0 µM); -107% in assay [6] (setting [7]); 2% in assay [6] (setting [8]); 90.3% (active) in assay [6] (at 50.0 µM).

With `FC(F)(F)c1nc(SCc2ccc(Cl)cc2)n[nH]1`, the growth inhibition in assay [1] (setting [7]) is 3%; in assay [1] (setting [8]), 20%; in assay [1] (at 50.0 µM), 2.45%; in assay [2] (setting [7]) it was 0%; in assay [2] (setting [8]) it was 1%; in assay [2] (at 50.0 µM), -13.8%. The growth inhibition was -7% in assay [3] (setting [7]); 15% in assay [3] (setting [8]); -22.4% in assay [3] (at 50.0 µM); -10% in assay [4] (setting [7]); -17% in assay [4] (setting [8]); 38.6% in assay [4] (at 50.0 µM). The growth inhibition was -9% in assay [5] (setting [7]); 0% in assay [5] (setting [8]); -33.4% in assay [5] (at 50.0 µM); -3% in assay [6] (setting [7]); 13% in assay [6] (setting [8]); -17.8% in assay [6] (at 50.0 µM).

As for `CCOc1ccccc1C(=O)OCc1ccccc1`, the growth inhibition in assay [1] (setting [7]) was -7%; in assay [1] (setting [8]), 8%; in assay [1] (at 50.0 µM) it was 10.1%; in assay [2] (setting [7]), -9%; in assay [2] (setting [8]) it was 4%; in assay [2] (at 50.0 µM) it was 0.65%. For the same molecule, the growth inhibition in assay [3] (setting [7]) is -1%; in assay [3] (setting [8]) it was 19%; in assay [3] (at 50.0 µM), 18.9%; in assay [4] (setting [7]) it was 23%; in assay [4] (setting [8]), -22%; in assay [4] (at 50.0 µM), 15.2%. Further, the growth inhibition in assay [5] (setting [7]) is 4%; in assay [5] (setting [8]) it was -20%; in assay [5] (at 50.0 µM) it was 6.2%; in assay [6] (setting [7]) it was -19%; in assay [6] (setting [8]), 21%; in assay [6] (at 50.0 µM), 1.55%.

Take `COc1cc2c(c(OC)c1OC)-c1ccc(=O)c(OC)cc1[C@@H](N)CC2`: the growth inhibition in assay [1] (setting [7]) is 25%; in assay [1] (setting [8]) it was 22%; in assay [1] (at 50.0 µM), -5.6%; in assay [2] (setting [7]), 22%; in assay [2] (setting [8]), 16%; in assay [2] (at 50.0 µM) it was -26.4%. Further, the growth inhibition in assay [3] (setting [7]) is 22%; in assay [3] (setting [8]), 21%; in assay [3] (at 50.0 µM) it was -12.5%; in assay [4] (setting [7]), 24%; in assay [4] (setting [8]), 32%; in assay [4] (at 50.0 µM), -15.4%. Also, the growth inhibition in assay [5] (setting [7]) is 25%; in assay [5] (setting [8]), 19%; in assay [5] (at 50.0 µM), -5.1%; in assay [6] (setting [7]), 29%; in assay [6] (setting [8]), 26%; in assay [6] (at 50.0 µM), -49.5%.

For the molecule `CCOC(=O)/C(=C\c1cccc(OC)c1)C(C)=O`, the growth inhibition in assay [1] (setting [7]) is -5%; in assay [1] (setting [8]), 90% (active); in assay [1] (at 50.0 µM), 90.2% (active); in assay [2] (setting [7]) it was -5%; in assay [2] (setting [8]), 96% (active); in assay [2] (at 50.0 µM) it was 91.7% (active). Also, the growth inhibition in assay [3] (setting [7]) is -11%; in assay [3] (setting [8]) it was 93% (active); in assay [3] (at 50.0 µM) it was 90% (active); in assay [4] (setting [7]) it was -14%; in assay [4] (setting [8]), 86% (active); in assay [4] (at 50.0 µM), 84.3% (active). Besides, the growth inhibition is 23% in assay [5] (setting [7]); 95% (active) in assay [5] (setting [8]); 88.3% (active) in assay [5] (at 50.0 µM); -16% in assay [6] (setting [7]); 95% (active) in assay [6] (setting [8]); 88.3% (active) in assay [6] (at 50.0 µM).

The values are drawn from PubChem BioAssay (NCI).
